Compound activity as filed in PubChem BioAssay.
A selection: hits, their analogues and other compounds. The true share with any hit is near 3%.
PPC-1+TRAIL kill: compounds killing PPC-1 cancer cells with TRAIL present (potentiator screen, no TRAIL-free arm); 220,000 tested, 0.41% active; PPC-1 cells + TRAIL, ATPLite viability luminescence; cell killing (% activity), % at 4 µM or 5 µM;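 active = cell killing above 50% in the first pass at 4 µM, then a duplicate retest at 5 µM averaging 50% or more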;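 note: plate controls were cells with TRAIL plus DMSO for no effect and medium-only wells lacking cells for full effect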
SENP6 block: blocks the human protease SENP6; Recombinant SENP6 catalytic domain, aminoluciferin luminescence; inhibition, % at 10 µM; 330,000 tested, 1.8% active; AID 2599;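 active = inhibition above about 50% at the single tested dose, limit read from the data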;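 note: plate controls were DMSO wells with enzyme for no effect and DMSO wells lacking enzyme for full effect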
Target sequence (Q9GZR1 628-1112 limits assumed): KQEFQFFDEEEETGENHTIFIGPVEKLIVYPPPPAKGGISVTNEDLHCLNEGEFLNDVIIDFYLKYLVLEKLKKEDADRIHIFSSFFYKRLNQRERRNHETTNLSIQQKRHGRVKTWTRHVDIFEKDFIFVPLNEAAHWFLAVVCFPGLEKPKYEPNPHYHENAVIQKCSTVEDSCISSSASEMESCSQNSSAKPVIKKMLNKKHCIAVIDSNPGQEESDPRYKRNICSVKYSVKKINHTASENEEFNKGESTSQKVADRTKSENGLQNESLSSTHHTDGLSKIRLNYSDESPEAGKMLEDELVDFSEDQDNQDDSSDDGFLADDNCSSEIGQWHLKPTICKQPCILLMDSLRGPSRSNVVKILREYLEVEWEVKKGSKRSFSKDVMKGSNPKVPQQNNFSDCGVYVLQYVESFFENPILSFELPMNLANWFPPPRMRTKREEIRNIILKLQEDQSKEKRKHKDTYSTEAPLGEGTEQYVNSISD
SENP7 block: blocks the human protease SENP7; Q9BQF6; recombinant SENP7, Z-RLRGG-aminoluciferin luminescence, 40 min; inhibition, % at 5 µM; 330,000 tested, 1.5% active; AID 434973;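 active = inhibition above about 50% at the single test dose, limit read from the data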;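 note: plate controls were DMSO with enzyme for no effect and no enzyme buffer wells for full effect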
SENP8 block-1: SENP8 protease inhibition; Q96LD8; 330,000 tested, 1.2% active; purified SENP8, Z-RLRGG-aminoluciferin cleavage, luminescence; inhibition, % at 10 µM; in the data active = inhibition above about 50%
SENP8 block-2: SENP8 (human) protease inhibition; Q96LD8; recombinant SENP8, Nedd8 substrate fluorescence; inhibition, % at 20 µM; 360,000 tested, 0.64% active; in the data active = inhibition mostly above about 40%, no sharp cut-off; inactive = mostly below about 27%
C8 TRAIL sens: caspase-8 TRAIL sensitization | NB7+C8 cells + TRAIL, ATPlite viability luminescence | inhibition (viability loss, TRAIL sensitization), % at 10 µM | 360,000 tested, 1% active | AID 624354;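 active = compounds causing at least 50% loss of cell viability in the single-dose screen, relative to plate controls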
SENP8 conf: human SENP8 inhibition, confirmed; inhibition, % at 12.5 µM; shares compounds with SENP7 block; 6,200 tested, 40% active; Recombinant SENP8, Z-RLRGG-aminoluciferin luminescence, 60 min;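 active = mean inhibition across replicates above about 50%, limit read from the data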
SENP6 confirm: confirmation of human SENP6 protease inhibitors. shares compounds with SENP7 block. inhibition, % at 12.5 µM. recombinant SENP6, Z-RLRGG-aminoluciferin luminescence. 6,200 tested, 58% active
SENP7 conf: confirmation of human SENP7 protease inhibitors; recombinant SENP7, Z-RLRGG-aminoluciferin luminescence, 40 min; inhibition, % at 12.5 µM; shares compounds with SENP7 block; 6,200 tested, 69% active
Casp3 SENP sel: inhibits human caspase-3 in SENP selectivity test | purified caspase-3, Z-DEVD-aminoluciferin luminescence, 60 min | AID 488918 | 6,200 tested, 60% active | shares compounds with SENP7 block | inhibition, % at 12.5 µM;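 active = mean inhibition above about 50%, limit read from the data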;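 note: plate controls were enzyme with DMSO for no effect and wells without caspase-3 for full effect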
Luc interf: counter-screen for SENP inhibitors: luminescence interference; shares compounds with SENP7 block; Pre-incubated SENP8/Z-RLRGG-aminoluciferin, luciferase luminescence interference; inhibition, % at 12.5 µM; 6,200 tested, 39% active; AID 488919;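 active = mean inhibition above about 50% when retested at one dose, limit read from the data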;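 note: plate controls were DMSO wells with completed reaction for no effect and substrate without enzyme for full effect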
* hit, by the source's call; nt = no result shown.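 Rule for the calls, unless noted: active = mean inhibition above about 50% in the one-dose retest (limit read from the data); inactive = the rest.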

SMILES	PPC-1+TRAIL kill	SENP6 block	SENP7 block	SENP8 block-1	SENP8 block-2	C8 TRAIL sens	SENP8 conf	SENP6 confirm	SENP7 conf	Casp3 SENP sel	Luc interf
COC(=O)C1=C(C)N(Cc2ccccc2)C(=NCc2cccc(C(F)(F)F)c2)N[C@H]1c1cccc(F)c1	nt	-31	-2	-18	1	48	nt	nt	nt	nt	nt
COc1ccccc1NC(=S)Nc1cccc2cnccc12	26	91*	81*	1	-122	20	-11	10	-4	4	1
O=C(O/N=C1/CCSc2ccccc21)c1ccccc1	23	89*	74*	79*	-18	-4	90*	89*	98*	79*	75*
CC1=NN(c2ccccc2)C(=O)/C1=C\c1ccc(Oc2ccc([N+](=O)[O-])cc2[N+](=O)[O-])cc1	1	25	68*	4	41*	-3	11	14	0	-1	0
O=c1[nH]cnc2sc3c(c12)CCC3	-12	-12	-10	-7	7	-19	nt	nt	nt	nt	nt
CC(C)CNC(=O)c1ccccc1N(Cc1ccccc1)S(C)(=O)=O	nt	0	-1	-2	6	-2	nt	nt	nt	nt	nt
Clc1ccc2nc3ccccc3cc2c1	nt	nt	nt	nt	-306	20	nt	nt	nt	nt	nt
Cc1ccc(-n2nc3cc(C)c(NC(=S)NC(=O)/C=C/c4ccco4)cc3n2)cc1	18	33	-1	10	-162	43	nt	nt	nt	nt	nt
S=C(Nc1cccnc1)Nc1cccc2cnccc12	38	95*	85*	92*	-55	-5	20	48	28	4	-1
Cc1ccccc1NS(=O)(=O)c1cccc2nonc12	nt	-13	7	2	10	-14	nt	nt	nt	nt	nt
O=C(CC(c1cccs1)S(=O)(=O)c1ccccc1)c1ccc(F)cc1 (stereo not drawn)	4	52*	30	23	2	-4	3	-2	9	5	8
CN1CCc2nc(SCc3ccc(Cl)cc3)c(C#N)c(-c3cccs3)c2C1	nt	76*	38	69*	nt	nt	-4	2	11	4	2
Cc1cccc(NC(=O)CCCn2cc([N+](=O)[O-])cn2)n1	-8	0	-3	2	20	20	nt	nt	nt	nt	nt
Cc1c(C#N)c(O)[nH]c(=O)c1N=Nc1ccc(S(N)(=O)=O)cc1	nt	51*	-20	26	26	-2	43	38	71*	75*	52*
COc1ccc(-c2nc3ccccn3c2Cl)cc1	nt	97*	100*	96*	-263	72*	5	99*	103*	98*	97*
COc1ccc(N2Cc3ccccc3C2=O)cc1	nt	87*	93*	78*	-83	67*	86*	87*	98*	94*	82*
COc1ccc(NC(=O)[C@H](C)NC(=O)[C@@H]2Cc3ccccc3CN2C(=O)OC(C)(C)C)cc1	nt	4	5	8	14	8	nt	nt	nt	nt	nt
Cc1ccc(C(=O)Nc2cccc(C(=O)O)c2)cc1	38	92*	99*	95*	nt	nt	99*	100*	103*	96*	98*
CCc1cc(-c2ccc3c(c2)COc2c4ccccc4nn2-3)on1	nt	81*	48	89*	-428	44	4	89*	94*	70*	20
O=C1CC2(CCN(C(=O)c3ccccc3Cl)CC2)Oc2ccccc21	nt	-6	-9	-10	-31	2	nt	nt	nt	nt	nt
COc1cc(/C=N/Nc2nc3ccccc3s2)cc([N+](=O)[O-])c1O	5	11	32	58*	42*	-12	5	15	4	14	1
CCN1CCN(c2ccc(N3CCN(C(=O)c4ccc(Br)o4)CC3)nn2)CC1	nt	1	6	4	-409	9	nt	nt	nt	nt	nt
Clc1cccc(-c2cc3nc4c(c(NCc5ccco5)n3n2)CCCC4)c1	28	81*	26	53*	-266	25	-4	8	3	7	4
COc1cc(NCC2COc3c(ccc(OC)c3OC)C2=O)c([N+](=O)[O-])cc1OC (stereo not drawn)	nt	nt	nt	nt	4	1	nt	nt	nt	nt	nt
Cc1nc(C)c(C(=O)Nc2nc3c(C)cccc3s2)o1	-3	11	1	0	-57	-2	nt	nt	nt	nt	nt
SMILES	PPC-1+TRAIL kill	SENP6 block	SENP7 block	SENP8 block-1	SENP8 block-2	C8 TRAIL sens	SENP8 conf	SENP6 confirm	SENP7 conf	Casp3 SENP sel	Luc interf
COc1ccc(/C=C/C(=O)c2ccc(O)cc2)cc1	21	91*	74*	90*	35	0	65*	48	64*	49	83*
CCC(C)c1ccc(NC(=O)COC(=O)CCNC(=O)c2ccco2)cc1 (stereo not drawn)	nt	-12	-1	3	1	-11	nt	nt	nt	nt	nt
Cc1c(N=Cc2c(O)n(C)c(=O)c3ccccc23)c(=O)n(-c2ccccc2)n1C	25	52*	41	10	-48	8	-19	-9	-1	0	-5
O=C(Nc1ccccc1)N1CC=C(c2ccc(F)cc2)CC1	29	52*	35	0	-21	11	25	18	59*	30	42
O=C1/C(=C\c2ccccc2)SC(=S)N1CCC(=O)N1CCCCC1CCO (stereo not drawn)	nt	16	0	-1	9	4	nt	nt	nt	nt	nt
Cc1ccc(C(=O)N2NC(c3ccc(F)cc3)C3C(=O)N(c4ccc(C)cc4)C(=O)C32)cc1 (stereo not drawn)	-5	-4	-10	0	15	0	nt	nt	nt	nt	nt
Cc1ccccc1-c1nc2ccccc2c(=O)o1	nt	nt	nt	nt	-30	-9	nt	nt	nt	nt	nt
COc1cccc(NC(=O)Nc2ccccc2C(N)=O)c1	-2	74*	82*	61*	-46	3	70*	68*	90*	85*	77*
COc1ccc(C(=O)CC(=O)c2ccccc2O)cc1	nt	51*	45	44	-25	5	48	47	83*	50	54*
COc1ccc(C(=O)Nc2ccc(NC(=O)c3ccccn3)cn2)cc1	nt	-13	11	-13	-7	10	nt	nt	nt	nt	nt
CC(C)c1ccc(N2C(=NC(=O)C3CCCO3)SC3CS(=O)(=O)CC32)cc1 (stereo not drawn)	nt	-3	-4	1	12	-3	nt	nt	nt	nt	nt
COc1cccc(C(=O)Nc2ccc(NC(=O)C3CC3)cn2)c1	19	85*	82*	60*	22	15	69*	69*	89*	89*	12
CCC(=O)OCCNc1cc(Sc2nc3ccccc3s2)c2nonc2c1[N+](=O)[O-]	-17	72*	44	41	60*	-5	1	12	-4	-2	-3
Cc1nc(-c2cc(-c3nc(-c4ccc(C(F)(F)F)cc4)no3)no2)cs1	-3	-4	0	0	-3	-6	nt	nt	nt	nt	nt
